# Results published in ChEMBL document CHEMBL1157539, “Thousands of chemical starting points for antimalarial lead identification” (Nature, 2010).
# Legend:
# Type in all cases: functional
# [1] = system: Plasmodium falciparum; test: GSK_TCMDC: Inhibition of Plasmodium falciparum 3D7 in whole red blood cells, using parasite LDH activity as an index of growth. Test compounds present at 2uM
# [2] = system: Plasmodium falciparum; test: GSK_TCMDC: Inhibition of Plasmodium falciparum Dd2 in whole red blood cells, using parasite LDH activity as an index of growth. Test compounds present at 2uM
# [3] = system: HepG2; test: GSK_TCMDC: Percent inhibition of human HepG2 cell line. Test compounds present at 10uM.
structure (smiles),measurement,setting,value
O=C(Nc1ccccc1-c1ccccc1)C1CCCN1C(=O)Nc1ccc(Cl)cc1 (configuration not stated),Inhibition,[1],96%
same,Inhibition,[2],90%
same,Inhibition,[3],0%
O=C(/C=C/c1ccc(Cl)c(Cl)c1)N1CCC(CN2CCC(Cc3cc4ccccc4[nH]3)CC2)CC1,Inhibition,[1],96%
same,Inhibition,[2],56%
same,Inhibition,[3],49%
O=C(Nc1nc(-c2ccccn2)cs1)c1ccc(S(=O)(=O)N2CCc3ccccc32)cc1,Inhibition,[1],89%
same,Inhibition,[2],15%
same,Inhibition,[3],47%
Cc1cc(OCCCN2CCN(CCN3CCOCC3)CC2)ccc1NC(=O)COc1ccc(Cl)cc1C(=O)c1cc(Cl)cc(C#N)c1,Inhibition,[1],99%
same,Inhibition,[2],78%
same,Inhibition,[3],30%
O=C(c1cc(-c2ccccc2O)on1)N1CCN(C(c2ccccc2)c2ccccc2)CC1,Inhibition,[1],97%
same,Inhibition,[2],88%
same,Inhibition,[3],12%
O=C(O)C(F)(F)F.O=S(=O)(NCCN1CCCC1)c1ccc(-c2ccc(CNCc3ccc(F)cc3)cc2)s1,Inhibition,[1],100%
same,Inhibition,[2],44%
same,Inhibition,[3],42%
COc1ccc2nccc([C@@H](O)CN3CCC(NCc4cc5ccccc5nn4)CC3)c2c1.O=C(O)C(=O)O,Inhibition,[1],94%
same,Inhibition,[2],16%
same,Inhibition,[3],5%
Cc1ccc(CN2CCCCC(NC(=O)c3cc4ccccc4s3)C2)cc1.O=C(O)C(F)(F)F (configuration not stated),Inhibition,[1],94%
same,Inhibition,[2],8%
same,Inhibition,[3],9%
CC(C)(C)C1CCc2nc(N)nc(N)c2C1.Cl (configuration not stated),Inhibition,[1],94%
same,Inhibition,[2],38%
same,Inhibition,[3],69%
Cc1cc(CN2CC[C@H](NC(=O)c3ccc(Cl)c(Cl)c3)C2)ccc1OCCN1CCNCC1.O=C(O)C(F)(F)F,Inhibition,[1],94%
same,Inhibition,[2],1%
same,Inhibition,[3],15%
COc1ccc(CNC(=O)c2cnc3c(O)cccc3c2Nc2cccc(NC(=O)c3ccc(Cl)c(Cl)c3)c2)cc1.O=C(O)C(F)(F)F,Inhibition,[1],96%
same,Inhibition,[2],89%
same,Inhibition,[3],54%
O=C(Nc1ccc(OC2CCN(Cc3ccc(F)cc3)C2)cc1)c1ccco1.O=C(O)C(F)(F)F (configuration not stated),Inhibition,[1],88%
same,Inhibition,[2],69%
same,Inhibition,[3],0%
O=C(O)C(F)(F)F.O=S(=O)(Nc1ccc(-c2ccc(CN3CCCC3)cc2)cc1)c1cccc2cccnc12,Inhibition,[1],91%
same,Inhibition,[2],10%
same,Inhibition,[3],37%
N#Cc1ccc(N2CCN(Cc3cccc(-c4ccc(-c5nc6ccccc6[nH]5)cc4)c3)CC2)nc1.O=C(O)C(F)(F)F,Inhibition,[1],89%
same,Inhibition,[2],40%
same,Inhibition,[3],45%
CN(C)CCOc1ccc2c(c1)OC(C)(C)C=C2c1cccc2ccccc12.Cl,Inhibition,[1],95%
same,Inhibition,[2],48%
same,Inhibition,[3],66%
COc1cccc2cc(C(=O)N[C@@H](CC(C)C)C(=O)N[C@H](C=NN3CCOC3=O)CC(C)C)oc12,Inhibition,[1],90%
same,Inhibition,[2],72%
same,Inhibition,[3],4%
Cl.N=c1c2c(n(Cc3ccccc3)c3c1CCC3)CCCC2,Inhibition,[1],86%
same,Inhibition,[2],39%
same,Inhibition,[3],4%
CCCCCNc1ccnc2cc(Cl)ccc12,Inhibition,[1],97%
same,Inhibition,[2],99%
same,Inhibition,[3],12%
CCC1(C)N=C(N)N=C(N)N1c1ccc(Cl)cc1.Cl (configuration not stated),Inhibition,[1],95%
same,Inhibition,[2],0%
same,Inhibition,[3],7%
COc1ccc(Br)cc1/C=C/C(=O)Nc1ccc(C2CCN(C)CC2)cc1.O=CO,Inhibition,[1],100%
same,Inhibition,[2],61%
same,Inhibition,[3],11%
COc1cccc(CN2CCCC(COC(c3ccc(F)cc3)c3ccc(F)cc3)C2)c1O (configuration not stated),Inhibition,[1],98%
same,Inhibition,[2],100%
same,Inhibition,[3],24%
Cc1cnc(CN(Cc2ccc(-c3ccc(CNCCc4ccc(S(C)(=O)=O)cc4)cn3)cc2)C(=O)c2nn(-c3ccccc3)nc2C)cn1.O=C(O)C(F)(F)F,Inhibition,[1],84%
same,Inhibition,[2],21%
same,Inhibition,[3],11%
CC(=O)N/N=C/[C@H](CCc1ccccc1)NC(=O)[C@H](CC(C)C)NC(=O)c1cccc(OCCN2CCOCC2)c1,Inhibition,[1],94%
same,Inhibition,[2],78%
same,Inhibition,[3],13%
O=C1COc2ccccc2N1C/C=C(\CN1CCC(c2ccccc2)CC1)c1cc(Cl)cc(Cl)c1,Inhibition,[1],91%
same,Inhibition,[2],72%
same,Inhibition,[3],14%
O=C(NCc1ccc(F)cc1)Nc1ccc(-c2cccc(-c3nc4cc(C(F)(F)F)ccc4[nH]3)c2)cc1,Inhibition,[1],100%
same,Inhibition,[2],92%
same,Inhibition,[3],41%
COc1ccc(CNCc2ccc(-c3cccc(-c4nc5ccccc5[nH]4)c3)cc2)cc1.O=C(O)C(F)(F)F,Inhibition,[1],100%
same,Inhibition,[2],85%
same,Inhibition,[3],57%
CCOc1cccc(C(=O)Nc2cccc(CN3CCCN(Cc4cccc(O)c4)CC3)c2)c1.O=C(O)C(F)(F)F,Inhibition,[1],85%
same,Inhibition,[2],18%
same,Inhibition,[3],17%
Cc1cc(C(=O)NC2CCN(Cc3ccccc3)CC2)ccc1-c1nc2cc(Cl)c(Cl)cc2[nH]1,Inhibition,[1],96%
same,Inhibition,[2],32%
same,Inhibition,[3],7%
O=C(/C=C/c1ccc(Cl)c(Cl)c1)N1CCC(CN2CCC(c3nc4ccccc4n3CCCO)CC2)CC1,Inhibition,[1],96%
same,Inhibition,[2],0%
same,Inhibition,[3],60%
Cc1cc(Oc2cc(NC(=O)c3sc4ncn(Cc5ccccc5F)c(=O)c4c3C)cc([N+](=O)[O-])c2)ccc1Cl,Inhibition,[1],94%
same,Inhibition,[2],24%
same,Inhibition,[3],2%
CN(C)CCNC(=O)c1cc2c(-c3ccc(Cl)cc3)nn(C)c2s1,Inhibition,[1],98%
same,Inhibition,[2],81%
same,Inhibition,[3],18%
CCOC(=O)c1ccc(NC(=O)NNC(=O)c2ccc(CCN3CCC(c4nc(COCC(F)(F)F)c(-c5ccc(F)cc5)o4)CC3)cc2)cc1,Inhibition,[1],100%
same,Inhibition,[2],67%
same,Inhibition,[3],10%
CC(=O)c1cc(N2CCCC2)ccc1N,Inhibition,[1],97%
same,Inhibition,[2],97%
same,Inhibition,[3],1%
O=C(Nc1cccc(CN2CCN(Cc3ccc(O)cc3)CC2)c1)c1cc2ccccc2s1.O=C(O)C(F)(F)F,Inhibition,[1],100%
same,Inhibition,[2],26%
same,Inhibition,[3],15%
Cc1noc(-c2ccc(N3CCC(C(=O)N4CCN(C(C)C)CC4)CC3)cc2)n1.Cl,Inhibition,[1],95%
same,Inhibition,[2],0%
same,Inhibition,[3],0%
CCCNc1ccc(-c2cc(C(N)=O)c3[nH]cc(C4CCN(S(=O)(=O)CC)CC4)c3c2)cn1.O=C(O)C(F)(F)F,Inhibition,[1],99%
same,Inhibition,[2],42%
same,Inhibition,[3],6%
CCCC1(NC[C@@H](O)[C@H](Cc2ccccc2)NC(=O)c2cc(NCC)cc(N3CCCCS3(=O)=O)c2)CCCC1.Cl,Inhibition,[1],100%
same,Inhibition,[2],97%
same,Inhibition,[3],0%
CN(C)[C@@H]1C(O)=C(C(N)=O)C(=O)[C@@]2(O)C(O)=C3C(=O)c4c(O)ccc(C#Cc5ccccn5)c4C[C@H]3C[C@@H]12.Cl,Inhibition,[1],92%
same,Inhibition,[2],75%
same,Inhibition,[3],17%
CCCc1ccc(Nc2nc(C)cc(N(CC)CCCN3CCCCC3)n2)cc1.O=C(O)C(F)(F)F,Inhibition,[1],100%
same,Inhibition,[2],95%
same,Inhibition,[3],48%
O=C(Nc1nccs1)c1cc(-c2cccnc2)nc2ccc(Br)cc12,Inhibition,[1],100%
same,Inhibition,[2],79%
same,Inhibition,[3],7%
COc1ccc(Nc2cc(C)nc(Nc3ccc(NC(C)=O)cc3)n2)cc1,Inhibition,[1],98%
same,Inhibition,[2],31%
same,Inhibition,[3],16%
Cc1c(O)cccc1Nc1ccnc2ccc(C(F)(F)F)cc12.Cl,Inhibition,[1],96%
same,Inhibition,[2],51%
same,Inhibition,[3],0%
CC(Oc1ccc(C(=O)c2ccc(F)cc2)cc1)C(=O)N1CCc2ccccc21 (configuration not stated),Inhibition,[1],95%
same,Inhibition,[2],95%
same,Inhibition,[3],9%
COc1nc2c(CCN3CC[C@@H](NCc4cc(C#N)c5c(c4)CCO5)[C@@H](O)C3)ccnc2cc1F.Cl,Inhibition,[1],92%
same,Inhibition,[2],35%
same,Inhibition,[3],21%
Cc1cc(OCCCNc2nc(NCCc3ccc(O)cc3)nc(N3CCNCC3)n2)c(Cl)c(C)c1Cl.O=C(O)C(F)(F)F,Inhibition,[1],99%
same,Inhibition,[2],8%
same,Inhibition,[3],54%
CC(CNCc1cn(Cc2cc(Br)cc(Br)c2)c2ccccc12)CNc1cc(=O)c2ccccc2[nH]1 (configuration not stated),Inhibition,[1],100%
same,Inhibition,[2],50%
same,Inhibition,[3],10%
N#Cc1cncc(-c2nc3c(N4CCC(Cc5ccccc5)CC4)cccc3n2CCNCc2ccccc2)c1.O=C(O)C(F)(F)F,Inhibition,[1],99%
same,Inhibition,[2],99%
same,Inhibition,[3],2%
N#Cc1ccc2[nH]cc(CN3CCC4(CC3)CN(CCNCc3ccccc3)C(=O)O4)c2c1.O=C(O)C(F)(F)F,Inhibition,[1],100%
same,Inhibition,[2],0%
same,Inhibition,[3],0%
CN1CCC(Oc2ccc(CN3CC[C@H](NC(=O)c4ccc(F)c(F)c4)C3)c3ccccc23)C1.O=C(O)C(F)(F)F (some centres not stated),Inhibition,[1],91%
same,Inhibition,[2],27%
same,Inhibition,[3],20%
COc1ccc(C(=O)NCCCCN2CCC(c3ccc4c(c3OC)CCCC4)CC2)cc1-c1ccc(C(F)(F)F)cc1,Inhibition,[1],100%
same,Inhibition,[2],56%
same,Inhibition,[3],67%
O=C(NCc1cccc(F)c1)Nc1ccc(-c2cccc(-c3nc4ccccc4[nH]3)c2)cc1,Inhibition,[1],86%
same,Inhibition,[2],2%
same,Inhibition,[3],14%
CN1CCN(c2ccnc3ccc(NC(=O)Nc4ccc(-c5ccncc5)c(C(F)(F)F)c4)cc23)CC1,Inhibition,[1],99%
same,Inhibition,[2],99%
same,Inhibition,[3],12%
Cc1sc2nc(CN3CCCC3)nc(-n3c(NCCO)nc4ccccc43)c2c1C,Inhibition,[1],96%
same,Inhibition,[2],11%
same,Inhibition,[3],19%
Cc1ccc(F)cc1S(=O)(=O)Nc1cccc(CCN2CCC(N3CCCCC3)CC2)c1,Inhibition,[1],96%
same,Inhibition,[2],9%
same,Inhibition,[3],15%
O=C(O)C(F)(F)F.c1ccc(CCNCc2cccc(-c3ccccc3CNCc3ccc4c(c3)OCO4)c2)nc1,Inhibition,[1],90%
same,Inhibition,[2],80%
same,Inhibition,[3],41%
COc1ccc(CN2CCC(CN3CC4(OC3=O)c3ccccc3-c3ccccc34)C2)c(O)c1 (configuration not stated),Inhibition,[1],100%
same,Inhibition,[2],79%
same,Inhibition,[3],22%
Cc1nc(C)c(-c2ccc(-c3ccc(F)cc3)cc2)c(O)c1Br,Inhibition,[1],94%
same,Inhibition,[2],52%
same,Inhibition,[3],12%
C=CCN1C(=O)C(C(C)=O)=C(O)C1c1ccccc1 (configuration not stated),Inhibition,[1],93%
same,Inhibition,[2],97%
same,Inhibition,[3],41%
C=CC[C@H](C[C@H](O)[C@H](Cc1ccccc1)NC(=O)c1nn(-c2ccccc2)nc1C)C(=O)NC1CCCCC1,Inhibition,[1],94%
same,Inhibition,[2],3%
same,Inhibition,[3],6%
